Hit rate of the full screen: of about 360,000 compounds, about 6,000 (1.7%) were called active. A call without a number means that no potency is given here. Roughly 8% stayed inconclusive and do not appear here. This is one part of a sample in which actives are shown more often than they occur. The call rests on the fitted dose curve; in most records, active means well fitted cell-killing curve with a large enough effect; inconclusive means small, poorly fitted or top-dose-only effect, or effect the other way; inactive means flat fitted curve, though single readings scatter.
Test: qHTS for induction of synthetic lethality in tumor cells producing 2HG: qHTS for the HT-1080-NT fibrosarcoma cell line; further: nearly all actives have a fitted effect of over 55% in size
Details: HT-1080-NT fibrosarcoma viability, CellTiter-Glo ATP luminescence, 48 h; series mostly up to 46.1 µM
Text: Unbiased genomic sequencing for 22 glioma genomes found recurrent mutation of IDH1 on chromosome 2q33, a gene encoding the cytosolic isoform of IDH1 associated with the tricarboxylic acid cycle (TCA) that catalyzes the oxidative decarboxylation of isocitrate, yielding alpha-ketoglutarate and CO2 via NADP+ to NADPH conversion. Subsequent studies confirmed the recurrent IDH mutations in up to 70% of secondary gliomas and in 10% of AML cases. In addition, the somatic mutation of cancer-associated IDH1 is a point mutation resulting in various amino-acid substituents at Arginine132 (IDH1 R132), a key residue found in the enzyme's active site that when mutated, results in the loss-of-function in metabolizing isocitrate but confers a gain-of-function to produce the oncometabolite 2-hydroxyglutarate (2HG). This in effect defines IDH1 as an oncogene and provides an extraordinary opportunity to discover chemical probes against mutant IDH1 that may translate into much needed new therapies for glioma and AML patients.
This assay aims to perform a synthetic lethal screen for chemical probes specific for 2HG-producing tumor cells using matched paired cell lines (1) HT-1080-NT fibrosarcoma cell line that overproduces 2HG and (2) HT-1080-IDH1KD cell line which has IDH1 expression knocked-down. Desirable compounds are toxic to the NT fibrosarcoma cells but not to the IDH1KD cell line. The data in this AID corresponds to the results of the qHTS against the HT-1080-NT fibrosarcoma cell line.
[1] Dang L, Jin S, Su SM. IDH mutations in glioma and acute myeloid leukemia. Trends of Mol Med. 2010; 16(9): 387-97.
[2] Dang L et al. Cancer-associated IDH1 mutations produce 2-hydroxyglutarate. Nature. 2010; 465(7300):966.
NIH Molecular Libraries Probe Production Centers Network [MLPCN]
NIH Chemical Genomics Center [NCGC]
Assay Submitter (PI): Lenny Dang Ph.D., Agios Pharmaceuticals
Suspensions of trypsinized HT-1080-NT cells were dispensed into white, tissue culture-treated, solid 1536-well plates at 5uL/well (750 cells/well final concentration) in RPMI medium supplemented with 5% FBS. Plates were incubated at 37 degrees C for 2 hours, after which 23 nL of compounds or DMSO were delivered to each well using a pin tool. Plates were then incubated at 37 degrees C for an additional 48 hours. CellTiter-Glo viability reagent (Promega) was dispensed into wells (2.5uL/well) and incubated at room temperature for 10 minutes. The plates were measured on a PerkinElmer ViewLux plate reader for luminescent signal (clear filter, 1 sec exp). DMSO-treated control wells and media-only (no cells) control wells were used to normalize %Activity of identified toxic compounds; DMSO-treated wells corresponded to 0%Activity (100% viability), while media-only controls were used to normalize 100%Activity (0% viability).
Concentration-response curves were fitted to the signals arising from the resulting luminescence. The concentration-effect curves were then classified based on curve quality (r2), response magnitude and degree of measured activity, and compounds were subsequently categorized based on their curve class.
Potency means the concentration at half of the fitted maximal effect.

Structure (SMILES)	Potency
CC1([N+](=O)[O-])COP(=O)(Nc2ccc(F)cc2)OC1 (stereo not drawn)	inactive
C[C@H]1CN([C@@H](C)CO)C(=O)CCCn2nncc2CO[C@H]1CN(C)C(=O)Oc1ccccc1	inactive
O=c1c2ccccc2nc(CBr)n1-c1ccc(Cl)cc1	inactive
Cc1nc2ccccc2c(=O)n1-c1ccc(Cl)cc1Cl	inactive
COC(=O)CN(CCCl)P1(=O)OCCCN1CCCl (stereo not drawn)	inactive
COC(=O)C[C@H]1CC[C@H]2NC[C@@H](O)COC[C@@H]2O1	inactive
COC(=O)C1=C(c2ccc(F)cc2F)C[C@@H]2CC[C@H]1N2C(=O)NC1CC1	inactive
CCOC(=O)[C@]12Cc3cc(OC)ccc3[C@H]1N(C(C)C)C(=O)c1ccccc12	11.6 µM (active)
COC(=O)C1=C(c2ccc(OCc3ccccc3)cc2)C[C@@H]2CC[C@H]1N2C(=O)NCc1ccc(Cl)cc1	inactive
C[C@H]1CN([C@@H](C)CO)C(=O)CCCn2nncc2CO[C@H]1CN(C)C(=O)Oc1cccc2ccccc12	inactive
COc1ccc2c(c1O)-c1cccc3c1[C@@H](C2)N(C)CC3	inactive
CSC1=NP(=S)(SC)N(C)c2nc3n(c21)CCC3 (stereo not drawn)	inactive
O=c1[nH]c(CN2CC=C(c3ccccc3)CC2)nc2scc(-c3cccs3)c12	inactive
CCCCCCCCCCCCn1ccc(=N)cc1	2.59 µM (active)
O=c1c2ccccc2[nH]c(=S)n1-c1cccc(Cl)c1	inactive
CC(=CCOc1ccc2ccc(=O)oc2c1)C1=CC(=O)C(C)(C)O1	inactive
CCOC(=O)[C@]12Cc3ccccc3[C@H]1N(C1CCCCC1)C(=O)c1cc(OC)ccc12	5.8 µM (active)
C[C@]12CCC3C(CC[C@H]4C[C@@H](O)CC[C@]34C)C1C[C@@H](O)[C@H]2O (stereo partly drawn)	inactive
CC=C(C)C(=O)OC1CCN2CC=C(COC(=O)C(O)(C(C)OC)C(C)(C)O)C12 (stereo not drawn)	inactive
Cc1ncoc1C(=O)NCC1=C(c2cccc3ccccc23)C[C@@H]2CC[C@H]1N2Cc1ccco1	inactive
COC(=O)C1=C(c2ccc(Cl)c(C(F)(F)F)c2)C[C@@H]2CC[C@H]1N2C(=O)NC1CC1	inactive
C=Cn1ccnc1P(=S)(c1cc(N(CC)CC)ns1)c1nccn1C=C	inactive
COc1cc(C(=O)N2Cc3ccc(Br)cc3-n3nncc3C2)cc(OC)c1OC	inactive
COc1ccccc1OC(=O)c1ccc(C)c(S(=O)(=O)N2CCOCC2)c1	inactive
O=C1C2CCN(CC2)C1(CO)CO	inactive
CCOC(=O)C1CN(C)CCC1=O (stereo not drawn)	inactive
CCc1cccc2c(C#N)cn(CC(=O)N3CCOCC3)c12	inactive

Structure (SMILES)	Potency
Nc1ccc(Cc2ccc(N)c(Cl)c2)cc1Cl	inactive
COC1=C[C@@H]2[C@@H]3Cc4ccc(OC)c(O)c4[C@]2(CCN3C)CC1=O	inactive
CCC1(C)CC(CCNCc2ccc(N(C)C)cc2)(c2ccc(F)cc2)CCO1 (stereo not drawn)	inactive
COC(=O)C1=C(c2ccccc2)C[C@@H]2CC[C@H]1N2C(=O)NCc1ccco1	inactive
O=C(NC1CCCCC1)N1Cc2cc(N3CCCCC3)ccc2-n2nncc2C1	inactive
COc1cc(Cn2c(N)c(C(=O)NCc3ccco3)c3nc4ccccc4nc32)cc(OC)c1OC	12.6 µM (active)
CCn1cc(CN2CCCC(C(=O)c3cccc(C(F)(F)F)c3)C2)cn1 (stereo not drawn)	inactive
CCCC(C)n1[nH]c(=O)c2c1NC(=O)CSC2c1ccc(OC)c(OC)c1 (stereo not drawn)	inactive
c1ccc(N2Cc3ccccc3-n3nncc3C2)nc1	inactive
Cc1ccc(OC(=O)N(C)C[C@@H]2OCc3cnnn3CCCC(=O)N([C@H](C)CO)C[C@@H]2C)cc1	inactive
Cc1c(Oc2cc(NN3CCCCC3)c([N+](=O)[O-])cc2[N+](=O)[O-])cccc1[N+](=O)[O-]	inactive
COC(=O)C1=C(c2ccc(OCc3ccccc3)cc2)C[C@@H]2CC[C@H]1N2C(=O)NCc1cccc(F)c1	inactive
Cc1cc(-c2ccc(N)c(C)c2)ccc1N	inactive
Oc1cc2c(cc1CN1CCN(c3ccccc3)CC1)OCO2	inactive
O=[N+]([O-])c1ccc(C2C3C(c4ccccc4)=NC4(CCCCC4)N32)cc1 (stereo not drawn)	inactive
COc1ccc(-c2nn(CCC#N)cc2C(=O)Nc2ccc(C(C)=O)cc2)cc1	inactive
O=[N+]([O-])c1ccc(Cl)c(Cl)c1	inactive
CC(=O)OC1C2(CC3N4C(=O)C5(CO)SSC4(CC31O)C(=O)N5C)OC(C)C(C)(C)C2=O (stereo not drawn)	0.651 µM (active)
COC1C(O)C(C)OC(OC2CCC3(C=O)C(CCC4C3CCC3(C)C(C5=CC(=O)OC5)CCC43O)C2)C1O (stereo not drawn)	0.206 µM (active)
COc1ccc(C2C=C(C)Oc3c2c(=O)oc2ccccc32)cc1OC (stereo not drawn)	inactive
CCOC(=O)C1=C(C)OC(N)=C(C(=O)OC)C12C(=O)Nc1ccc(Br)cc12 (stereo not drawn)	inactive
CN(C)CC1Oc2ccccc2OC1(O)c1ccccc1 (stereo not drawn)	8.2 µM (active)
COc1ccc2c3c1O[C@H]1C[C@@H](O)C=C[C@@]31CCN(C)C2	8.2 µM (active)
CCOc1ccc(-c2cc(C)[n+](CCN(CC)CC)c(-c3ccc(OCC)cc3)c2)cc1	8.2 µM (active)
COc1ccc(CCn2c(O)c(C=NC3CC3)c(=O)[nH]c2=O)cc1OC	inactive
C[C@]12CC[C@H](O)C[C@H]1CC[C@@H]1C2CC[C@]2(C)[C@@H](C3=CC(=O)OC3)[C@@H](O)C[C@]12O (stereo partly drawn)	5.8 µM (active)

From PubChem BioAssay AID686970 (National Center for Advancing Translational Sciences (NCATS), 2013)
